The values below come from PubChem BioAssay (NCATS).

Values joined by “and” are separate entries in the source; they are usually repeats but may differ in a detail not shown here. Equal values may be shown once. Results filed as inconclusive are left out. Unmarked numbers belong to inactive results. Active and inactive are the calls of the source. Calls come from the whole dose curve; as a rule, active = well fitted curve in the direction sought with a large enough effect; inconclusive = small, poorly fitted or top-dose-only effect, or another doubt; inactive = no such curve, though single readings can be large; an effect the other way counts as inactive or inconclusive.

In experiment [1] the target is Cellular tumor antigen p53 (Homo sapiens) (UniProt P04637). Description: Primary qHTS for small molecule compounds that upregulate eGFP-tagged delta133p53alpha (in N-terminal) cells. (AID 2060322).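 For activation: 0% = DMSO vehicle and 100% = reference activator.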 Note: nearly all actives have a fitted effect of over 75% in size. The note with it: NCI-H358 eGFP-delta133p53alpha fluorescence, 24 h; activation: stronger effect = higher value. The gist of the method:
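NCI-H358 cells pre-induced 24 h with 10 ng/ml doxycycline to express N-terminal eGFP-delta133p53alpha, then dosed 24 h at 37C without doxycycline; fixed, Hoechst-stained, GFP intensity by laser scanning cytometry, normalized to DMSO (0%) and 57.5 uM 5-azacytidine (100%).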

A short description of experiment [2]: BET inhibitor-based combinations targeting novel dependencies in MECOM-rearranged (r) AML: SET-2 cell line (AID 2202231).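 For viability: plate controls were DMSO treated cells for no effect and wells without cells for full effect.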 Note: nearly all actives have a fitted effect of over 35% in size. The note with it: SET-2 AML cells viability, CellTiter-Glo luminescence, 48 h; viability: stronger effect = lower value, concentration not given here. In a few lines: (§1)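 Viability of cells (500 per well) is scored by luminescent CellTiter-Glo at 48 hr post-dosing. Eleven-point titrations are normalized to DMSO and empty controls and reduced to AUC values.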
(In general: In ATP-based viability assays light output follows the ATP content of the culture.)

Experiment [3] in a line: BET inhibitor-based combinations targeting novel dependencies in MECOM-rearranged (r) AML: MV-4-11 cell line (AID 2202233). Note: nearly all actives have a fitted effect of over 45% in size. The note with it: MV-4-11 AML viability, CellTiter-Glo luminescence, 48 h; series mostly up to 46 µM. The gist of the method: (§2)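 Using pin-tool transfer, drugs were added in 11 doses to cells (500/well), incubated 48 hr, and assessed with CellTiter-Glo. Z-AUC is a mean-centring transformation applied separately to each screened line.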

Experiment [4] is described as follows: BET inhibitor-based combinations targeting novel dependencies in MECOM-rearranged (r) AML: HNT-34 cell line (AID 2202234). Note: nearly all actives have a fitted effect of over 35% in size. The note with it: HNT-34 AML viability, CellTiter-Glo luminescence, 48 h; series mostly up to 46 µM. In a few lines:
as §2

The nature of experiment [5]: BET inhibitor-based combinations targeting novel dependencies in MECOM-rearranged (r) AML: UCSD-AML1 cell line (AID 2202235). Note: nearly all actives have a fitted effect of over 40% in size. The note with it: UCSD-AML1 AML cells viability, CellTiter-Glo, 48 h; series mostly up to 46 µM. The gist of the method: as §2
A short description of experiment [6]: BET inhibitor-based combinations targeting novel dependencies in MECOM-rearranged (r) AML: AML-194 cell line (AID 2202237; note: nearly all actives have a fitted effect of over 40% in size). The note with it: AML-194 (MECOM-r AML) viability, CellTiter-Glo, 48 h; series mostly up to 46 µM. In a few lines:
as §1

The nature of experiment [7]: BET inhibitor-based combinations targeting novel dependencies in MECOM-rearranged (r) AML: AML-191 cell line (AID 2202236; note: nearly all actives have a fitted effect of over 35% in size). The note with it: AML-191 viability, CellTiter-Glo luminescence, 48 h; series mostly up to 46 µM. In a few lines:
as §1

Experiment [8] is described as follows: BET inhibitor-based combinations targeting novel dependencies in MECOM-rearranged (r) AML: OCI-AML3 cell line (AID 2202232). Note: nearly all actives have a fitted effect of over 35% in size. The note with it: CellTiter-Glo luminescence, 48 h; Potency: OCI-AML3 viability; series mostly up to 46 µM. The gist of the method: as §1
Potency is the fitted concentration of half-maximal effect.

Sequence of Cellular tumor antigen p53 (Homo sapiens) (P04637 whole entry, looked up): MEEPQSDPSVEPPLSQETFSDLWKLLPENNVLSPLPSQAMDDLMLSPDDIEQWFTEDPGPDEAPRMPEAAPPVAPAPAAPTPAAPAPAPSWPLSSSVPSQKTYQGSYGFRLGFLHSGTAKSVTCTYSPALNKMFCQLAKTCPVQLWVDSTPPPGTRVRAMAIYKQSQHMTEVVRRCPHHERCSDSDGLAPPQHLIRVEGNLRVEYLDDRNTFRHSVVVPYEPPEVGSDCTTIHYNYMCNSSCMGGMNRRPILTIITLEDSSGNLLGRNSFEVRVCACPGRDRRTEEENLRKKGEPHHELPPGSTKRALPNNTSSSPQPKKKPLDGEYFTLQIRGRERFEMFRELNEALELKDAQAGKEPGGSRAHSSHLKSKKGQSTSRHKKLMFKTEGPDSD

As a reminder, the viability is a read-out of living cells in per cent, often relative to untreated cells. On to `CCCCCOC(=O)Nc1nc(=O)n([C@@H]2O[C@H](C)[C@@H](O)[C@H]2O)cc1F`, for which the activation in experiment [1] is -37.9%. Besides, in experiment [2], the viability was 110%. Further, the Potency entry in experiment [3], in experiment [4], in experiment [5] and in experiment [6] was “inactive” in each case.
As for `S=c1nc[nH]c2nc[nH]c12`, in experiment [1], the activation is -18.4% and 17.9%. Also, the Potency in experiment [2] is 2.63 µM (active); in experiment [3], 0.417 µM (active); in experiment [4], 16.6 µM (active); in experiment [5], 3.72 µM (active); in experiment [6] it was 0.59 µM (active).
With `CN1CCN(c2ncc(-c3cc(Cl)cc(Cl)c3Cl)c(N)n2)CC1`, the activation in experiment [1] was 4.6%. Also, the Potency in experiment [2] is 23.5 µM (active); in experiment [3], 8.33 µM (active); in experiment [7], 16.6 µM (active). Further, the Potency result in experiment [5] is “inactive”.
In the case of `O=NN(CCCl)C(=O)NC1CCCCC1`, the activation in experiment [1] is -3.35% and 3.74%. In experiment [2], the viability was 112%. Besides, the Potency result in experiment [3], in experiment [4], in experiment [5], in experiment [7] and in experiment [6] was “inactive” in each case.
Turning to `NC(=O)c1ccc(I)c([N+](=O)[O-])c1`, the activation in experiment [1] is 13.8%. Also, the viability in experiment [2] was 105%. The Potency in experiment [3] is 16.6 µM (active). Moreover, the Potency entry in experiment [5] and in experiment [6] was “inactive” each time.
Consider `CCC(C)(C)C(=O)O[C@H]1C[C@@H](C)C=C2C=C[C@H](C)[C@H](CC[C@@H]3C[C@@H](O)CC(=O)O3)[C@H]21`, for which the activation in experiment [1] is -16.4% and -15.4%. For the same molecule, in experiment [2], the viability is 103%. Moreover, in experiment [3], the Potency was 18.6 µM (active). Also, the Potency result in experiment [7] and in experiment [6] was “inactive” in each case.
As for `O=C1NCCc2[nH]c(-c3ccncc3)cc21`, the Potency is 7.69 µM (active) in experiment [1]; 3.72 µM (active) in experiment [2]; 1.86 µM (active) in experiment [3]; 3.32 µM (active) in experiment [4]; 2.63 µM (active) in experiment [5]; 2.63 µM (active) in experiment [6].
In the case of `CN(C)CCN1C(=O)c2cccc3cc(N)cc(c23)C1=O`, the Potency in experiment [1] is 34.3 µM (active); in experiment [2], 14.8 µM (active); in experiment [3] it was 3.72 µM (active); in experiment [4], 10.5 µM (active); in experiment [7] it was 13.2 µM (active); in experiment [6], 16.6 µM (active).
As to `CCCC1OC2C[C@@H]3[C@H]4CCC5=CC(=O)C=C[C@]5(C)[C@H]4C(O)C[C@]3(C)[C@]2(C(=O)CO)O1` (some centres undefined), in experiment [1], the activation is 16.2%. For the same molecule, the viability in experiment [2] is 98.3%. In addition, the Potency was 20.9 µM (active) in experiment [3] and 0.0295 µM (active) in experiment [7]. The Potency result in experiment [5] was “inactive”.
On to `Cc1ccc(C(=O)Nc2cccc(C(F)(F)F)c2)cc1Nc1nc(-c2cccnc2)nc2c1cnn2C`, for which the activation in experiment [1] is 9.99%. In addition, the Potency in experiment [2] is 20.9 µM (active); in experiment [3], 16.6 µM (active); in experiment [4] it was 9.34 µM (active); in experiment [7], 8.33 µM (active); in experiment [6] it was 10.5 µM (active).
As to `NCc1c[nH]c(=S)n1[C@H]1CCc2c(F)cc(F)cc2C1`, the activation in experiment [1] is -19.4%. The viability in experiment [2] was 110%. For the same molecule, the Potency entry in experiment [3], in experiment [7] and in experiment [6] was “inactive” in each case.
On to `CC1=C(CC(=O)O)c2cc(F)ccc2C1=Cc1ccc(S(C)=O)cc1` (centres undefined), for which the activation in experiment [1] is -21.9%. For the same molecule, the viability in experiment [2] was 104%. In addition, the Potency in experiment [3] and in experiment [4] was 18.6 µM (active) in each case. The Potency result in experiment [5] and in experiment [6] was “inactive” throughout.
Turning to `Nc1[nH]c(=O)ncc1F`, the activation in experiment [1] is 10.9% and -17.3%. In addition, the viability in experiment [2] is 119%. For the same molecule, the Potency result in experiment [3], in experiment [4], in experiment [5], in experiment [7] and in experiment [6] was “inactive” throughout.
In the case of `Cc1cc(O)c2c(c1)C(=O)c1cccc(O)c1C2=O`, the activation in experiment [1] is 32.6%. For the same molecule, the viability in experiment [2] is 116%. The Potency entry in experiment [3], in experiment [4], in experiment [5] and in experiment [6] was “inactive” each time.
Take `C[C@]12CC[C@@H]3c4ccc(O)cc4C[C@@H](CCCCCCCCCS(=O)CCCC(F)(F)C(F)(F)F)[C@H]3[C@H]1CC[C@H]2O` (some centres undefined): the activation in experiment [1] was -2.43%. The results for the Potency in experiment [2] and in experiment [3] were 4.68 µM (active) and 9.34 µM (active), respectively. Further, the Potency result in experiment [5] and in experiment [6] was “inactive” throughout.
Consider `CCCn1c(=O)c2[nH]c(C34CC5CC3C[C@@H](C5)C4)nc2n(CCC)c1=O`, for which, in experiment [1], the activation was 31.9%. Also, the viability in experiment [2] was 109%. The Potency in experiment [3] is 20.9 µM (active); in experiment [7] it was 16.6 µM (active). Further, the Potency entry in experiment [5] and in experiment [6] was “inactive” each time.
As to `NC(=O)N1CCC(CC(=O)N2CCC([C@H]3c4ncc(Br)cc4CCc4cc(Cl)cc(Br)c43)CC2)CC1`, the activation in experiment [1] is 7.44%. The values for the Potency in experiment [8], in experiment [3] and in experiment [4] were 1.18 µM (active), 16.6 µM (active) and 11.8 µM (active), respectively.
As for `COc1ccc(C(=O)CC(=O)c2ccc(C(C)(C)C)cc2)cc1`, the activation in experiment [1] was -17.5% and -8.43%. The viability in experiment [2] is 107%. Besides, in experiment [5], the Potency entry is “inactive”. Moreover, in experiment [7], the Potency was 20.9 µM (active).
`O=C(Nc1ccc2[nH]nc(-c3ccncc3)c2c1)[C@@H]1CCN(CC(=O)N2CCN(c3ccc(-c4ncccn4)cc3)CC2)C1`: in experiment [1], the activation is 4.47%. Moreover, the Potency in experiment [8] is 0.235 µM (active); in experiment [3], 1.66 µM (active); in experiment [4], 1.05 µM (active); in experiment [5], 2.63 µM (active); in experiment [7] it was 2.09 µM (active).
`CC(C)Cn1cnc2c(N)nc3ccccc3c21`: in experiment [1], the activation is -10% and 13.9%. Besides, the viability in experiment [2] is 101%. Moreover, the Potency entry in experiment [4], in experiment [5], in experiment [7] and in experiment [6] was “inactive” each time.
For `CN1c2cc(O)c(N=NC(N)=O)cc2CC1S(=O)(=O)O` (centres undefined), the activation in experiment [1] was 16.4%. In experiment [2], the viability was 89.9%. Moreover, the Potency result in experiment [5], in experiment [7] and in experiment [6] was “inactive” each time.
With `Cc1c(C(=O)NN2CCCCC2)nn(-c2ccc(Cl)cc2Cl)c1-c1ccc(Cl)cc1`, the activation in experiment [1] was 8.47% and -3.72%. In experiment [8], the Potency result is “inactive”. Moreover, the Potency in experiment [3] is 20.9 µM (active).
For `CCCCCCCN(CC)CCCC(O)c1ccc(NS(C)(=O)=O)cc1` (centres undefined), the activation in experiment [1] is 5.18%. Further, the viability in experiment [2] is 96.2%. The Potency result in experiment [4] and in experiment [5] was “inactive” in each case.
